Source: PubChem BioAssay (National Center for Advancing Translational Sciences (NCATS))
D2 ag-1: HTS Assay for Allosteric Agonists of the Human D2 Dopamine Receptor: Primary Screen for Agonists; activation, % at 2 µM; 340,000 compounds, 0.53% hits; D(2) dopamine receptor (Homo sapiens), P14416; HEK293 T-REx D2 cells, calcium flux agonist mode;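 active means activation over 3 SD above normal in the single-dose calcium agonist read, cut at about 30% in these data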; further: 0% is about no effect
Target sequence (P14416 whole entry, looked up): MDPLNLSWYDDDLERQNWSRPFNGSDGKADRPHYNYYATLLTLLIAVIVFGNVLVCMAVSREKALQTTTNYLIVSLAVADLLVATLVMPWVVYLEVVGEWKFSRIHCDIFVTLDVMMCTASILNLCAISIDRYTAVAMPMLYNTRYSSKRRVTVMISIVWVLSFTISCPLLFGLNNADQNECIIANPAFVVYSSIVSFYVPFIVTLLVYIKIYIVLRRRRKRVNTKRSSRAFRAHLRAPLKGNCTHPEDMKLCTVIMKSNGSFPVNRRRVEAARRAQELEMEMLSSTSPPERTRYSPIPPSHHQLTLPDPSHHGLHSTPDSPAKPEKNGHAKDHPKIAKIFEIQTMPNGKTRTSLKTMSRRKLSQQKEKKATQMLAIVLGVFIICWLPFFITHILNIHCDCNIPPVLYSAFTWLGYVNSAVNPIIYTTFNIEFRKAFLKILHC
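Agonism scored from kinetic calcium signal (1 read/sec, 180 s) following compound pin transfer, after a 10 s baseline. Cells: HEK293 Trex line expressing inducible D2 receptor coupled to calcium, dye-loaded after overnight culture at 30 C.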
D2 ag-2: Beta-Arrestin HTS for Positive Allosteric Modulators of the Human D2 Dopamine Receptor: Agonists; DiscoveRx PathHunter D2 beta-arrestin, luminescence, 90 min; 100% = 57 uM dopamine signal; activation, % (no concentration beside the values); 360,000 compounds, 0.084% hits; in the data active means activation above about 40%; inconclusive means between about 15% and that limit
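DiscoveRx PathHunter D2 beta-arrestin cells (2,100/well) attached overnight, then compound-stimulated 90 min at 37 C in HBSS/10 mM HEPES/0.1% Tween-20 buffer; beta-galactosidase complementation read by luminescence after 1 h at ambient temperature. Dopamine 57 uM final (EC100) as control.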
D2 PAM-1: HTS Assay for Positive Allosteric Modulators of the Human D2 Dopamine Receptor: Primary Screen for Potentiators; HEK293 T-REx D2, calcium flux, EC20 dopamine potentiation; potentiation, % at 10 µM; 340,000 compounds, 0.34% hits; AID 485347, 2010;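 active means potentiation over 3 SD above the plate norm, cut at about 30% in these data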; further: 0% is about no effect
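Potentiation of an EC20 dopamine calcium response is measured in a force-coupled, tetracycline-inducible Hek293 Trex D2 line. Compound-only kinetic reads over 180 s flag agonists before dopamine addition.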
D2 PAM-2: Beta-Arrestin HTS for Positive Allosteric Modulators of the Human D2 Dopamine Receptor: Potentiators | D(2) dopamine receptor (Homo sapiens), P14416 | DiscoveRx D2 beta-arrestin cells, luminescence, 90 min; 100% = 57 uM dopamine signal | potentiation, % (test concentration not listed) | 360,000 compounds, 0.23% hits; in the data active means potentiation above about 50%; inconclusive means mostly about 30% to 49%
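D2 cells co-treated with compound plus 50 nM dopamine (EC20) for 90 min at 37 deg C to detect potentiation. Beta-arrestin recruitment was read as enzyme-fragment luminescence after 1 h at ambient temperature. Full response was set by 57 uM dopamine.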
D2 antagonist: HTS Assay for Allosteric Antagonists of the Human D2 Dopamine Receptor: Primary Screen for Antagonists; D(2) dopamine receptor (Homo sapiens), P14416; inhibition, % at 10 µM; AID 485344, 2010; HEK293 TREx D2 cells, calcium flux, dopamine EC80; 340,000 compounds, 2% hits; in the data active means inhibition above about 30%; inactive means below that, where a call was filed; further: 0% is about no effect
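Tetracycline-induced HEK293 T-REx cells expressing D2 force-coupled to calcium signalling were dye-loaded, exposed to compound for 180 s, then challenged with an EC80 of dopamine; calcium flux was followed kinetically for a further 180 s.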
* marks the source's active call; other numbers are inactive results; ? = inconclusive; / = no result given. The list is not random: actives were taken first. Their share in the collection is about 2.4%.

SMILES | D2 ag-1 | D2 ag-2 | D2 PAM-1 | D2 PAM-2 | D2 antagonist
CC1CC(C)CN(CCCNC(=O)C2CCCN(c3ncnc4c3nc3n4CCCCC3)C2)C1 (configuration not stated) | -1 | 2 | -15 | -18 | 34*
CCc1ccc(C(=O)c2cn(CC(=O)Nc3ccc4c(c3)OCCO4)c3ccc(CC)cc3c2=O)cc1 | 0 | / | -14 | / | /
COc1ccc(C)cc1NC1(c2ccccc2)C(=O)c2ccccc2C1=O | / | / | -1 | / | /
O=C(CSc1nc(C2CC2)nc2ccccc12)N1c2ccccc2Sc2ccc(C(F)(F)F)cc21 | 1 | 4 | -9 | 60* | 4
COC(=O)c1ccc(OCCN2CCCCCC2)cc1 | -1 | 4 | -31 | -22 | 55*
CCOC(=O)CCC(=O)NCc1ccc2c(c1)cc(C)n2C | 0 | 0 | -5 | 2 | -8
CCS(=O)(=O)N1Cc2ccccc2CC1C(=O)N(C)CC(=O)Nc1cccc(F)c1 (configuration not stated) | 1 | -5 | -6 | -10 | 41*
CCN(CC)c1ccc2cc(C(=O)NCc3ccc(F)cc3)c(=N)oc2c1 | 46* | / | -9 | / | 2
CC1CC1c1ccc(/C=C(\C#N)C(=O)Nc2ccccc2Cl)o1 (configuration not stated) | / | 2 | / | -8 | /
Nn1c(SC/C=C/c2ccccc2)nnc1-c1ccncc1 | 0 | -5 | 18 | -13 | 38*
CCSc1nnc(NC(=O)c2cc(C)on2)s1 | 2 | -3 | / | -7 | 56*
CC(C)(C)CC(C)(C)c1ccc(O)c(CN2CCN(CCC#N)CC2)c1 | 0 | -1 | -4 | -19 | 4
O=C(Nc1cc(Cl)ccc1Cl)C1(c2cccs2)CCOCC1 | -1 | / | -7 | / | /
O=C(c1ccc2nc(N3CCOCC3)sc2c1)N1CCC(Cc2ccccc2)CC1 | 0 | -1 | -4 | -2 | 32*
Cc1ccc(NC(=O)C2CCCN(c3nnc(C)c4c(C)n(-c5ccccc5)nc34)C2)c(Cl)c1 (configuration not stated) | 0 | / | 6 | / | /
OC(CN1CCOCC1)CN1CCOCC1 | 1 | -2 | 11 | -9 | 12
COc1ccc(C2CC(C(F)(F)F)n3nc(C(=O)N(C)Cc4cn(C)nc4C)c(Cl)c3N2)cc1 (configuration not stated) | -1 | 0 | 34* | -10 | -1
CCOc1ccc(N(CC(=O)NCCc2ccc(Cl)cc2)S(=O)(=O)c2c(C)[nH]c(=O)[nH]c2=O)cc1 | -2 | 1 | 32* | -2 | 2
CCOc1ccc(NC(=O)NCCN2CCN(c3cccc(C)c3C)CC2)cc1 | 17 | -5 | -34 | -23 | 5
C=CCN1C(=O)/C(=C\c2ccc(C)cc2)N=C1SCC(=O)NCCC | 0 | -1 | 5 | -15 | 9
Cc1cc(Cl)ccc1OCC(O)CN1C(C)CCCC1C (configuration not stated) | 0 | / | 0 | / | 31*
Cc1ccc(C(=O)N2CCc3cc(CNC(=O)CSc4ccccc4)ccc32)cc1 | 0 | / | 9 | / | /
CCc1ccccc1Nc1cc(C(=O)NC(C)c2ccccc2)c2ccccc2n1 (configuration not stated) | 0 | / | -24 | / | /
CCc1ccccc1NC(=O)C1CCCN(C(=O)c2cnn(-c3ccccc3)c2-n2cccc2)C1 (configuration not stated) | / | / | 12 | / | /
Cc1cc(=O)oc2cc(OCC(O)CN3CCN(c4ccc(F)cc4)CC3)ccc12 (configuration not stated) | 73* | ? | -19 | -7 | 76*
SMILES | D2 ag-1 | D2 ag-2 | D2 PAM-1 | D2 PAM-2 | D2 antagonist
COC(=O)c1ccc2c(c1O)C(=O)c1ccccc1C2=O | 1 | 14 | 0 | 107* | 10
CCc1sc(C(=O)Nc2cc(Cl)ccc2N2CCCCC2)cc1C | -1 | -1 | -1 | -2 | 6
CC1CCN(C(=O)COC(=O)c2cccc(S(=O)(=O)N(C)c3ccccc3)c2)CC1 | 5 | 2 | 1 | 5 | 43*
COc1ccc(NC(=O)COC(=O)c2cc(OC)c(OC)cc2NC(=O)c2ccco2)cc1OC | 0 | -1 | 17 | -5 | 58*
COC1CCCCC1NS(=O)(=O)c1ccc(Cl)cc1 (configuration not stated) | -1 | 3 | -6 | -6 | 31*
O=C(NCC(c1cccnc1)N1CCN(c2ccccc2)CC1)OCc1ccccc1 (configuration not stated) | 0 | 5 | 31* | -4 | -3
CC1CCN(c2ccc(C(F)(F)F)cc2N)CC1 | 0 | -1 | 0 | -8 | 8
Cc1ccc(S(=O)(=O)N(C)C)cc1NC(=S)Nc1ccc2[nH]c(=O)[nH]c2c1 | 1 | -2 | -14 | -24 | 49*
O=C(CCl)Nc1ncc(S(=O)(=O)c2ccc([N+](=O)[O-])cc2)s1 | / | ? | / | 6 | /
COc1cc(/C=N/NC(=O)c2ccc(N(C)S(=O)(=O)c3ccccc3)cc2)cc(OC)c1OC | 0 | 2 | -3 | -4 | -3
CCN1CCc2c(sc(NC(=O)CSc3ccccc3)c2-c2nc3ccccc3s2)C1 | / | / | -23 | / | /
CCN1C(=O)c2ccccc2S(=O)c2ccc(C(=O)NCc3ccccc3OC)cc21 (configuration not stated) | 0 | / | -15 | / | /
O=C(NCc1ccccc1Cl)c1ccc2c(c1)N(Cc1ccccc1)C(=O)CS2 | 1 | / | -6 | / | /
O=C(COC(=O)c1cccnc1Cl)c1cccc(Cl)c1 | 0 | -4 | -1 | -27 | 69*
Cc1ccc(Nc2ccc(N3CCN(C(=O)c4cccc([N+](=O)[O-])c4)CC3)nn2)cc1 | 3 | / | -5 | / | /
COc1ccc(S(=O)(=O)N(CCc2ccccc2)CC(=O)NCc2ccccc2)cc1OC | 0 | / | 3 | / | /
O=C(CCn1c(=O)oc2ccccc21)Nc1ccccc1 | 1 | 5 | -2 | -12 | 1
CCCCC(CC)CNC(=O)CCCn1c(=O)[nH]c2ccsc2c1=O (configuration not stated) | -3 | / | 25 | / | /
Cc1ccc(-n2c(CNc3ccc(F)cc3)nnc2SCC(=O)N2CCCC2)cc1 | 1 | -3 | 7 | -20 | 30*
Cc1onc(-c2ccccc2Cl)c1C(=O)O/N=C(\N)c1ccccc1 | -2 | 43* | -1 | ? | 5
CC(=O)c1ccc(OCC(O)CN2CCN(CC(O)COc3ccc(C(C)=O)cc3)CC2)cc1 (configuration not stated) | 0 | -1 | -1 | 1 | -11
Cc1ccc(C2=NN(C(=O)CSc3nnnn3C)C(c3ccco3)C2)cc1 (configuration not stated) | 0 | -3 | 4 | -5 | 43*
COc1ccccc1OCCCn1c(=O)oc2ccc(C)cc21 | 0 | -2 | 4 | 1 | -7
